Test results reported in the supplement of paper PMC7366291.
Where a name gives a salt, the structure may show the parent alone. ± gives the standard deviation or the standard deviation of the averaged measurements.

Key:
Details in all cases: 25 µM; exposure: 24-48 hpf
[1] = test system: Danio rerio Tg(wt1b:EGFP) embryo, pronephros; experiment: glomerular separation, fold change vs DMSO control; higher = glomeruli further apart (abnormal)
Summary of the method: (§1)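 Dechorionated Tg(wt1b:EGFP) zebrafish embryos were exposed to 25 μM compound in 0.5% DMSO, HEPES-buffered E3 with 0.003% PTU, from 24 to 48 hpf at 28.5°C. Pronephroi were imaged dorsally in agarose-filled 96-well plates (470 nm, 10 z-slices). On maximum projections, 16 reference points were set manually in Fiji and a macro computed distances and angles. Values more than 2 SD from the feature mean were excluded. Each feature is a fold change relative to the mean of same-day DMSO controls.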

[2] = test system: Danio rerio Tg(wt1b:EGFP) embryo, pronephros; experiment: glomerular width (mean of left and right), fold change vs DMSO control; higher = wider glomerulus
Summary of the method: as §1

[3] = test system: Danio rerio Tg(wt1b:EGFP) embryo, pronephros; experiment: fraction of imaged embryos annotated as normal kidney; higher = less nephrotoxic; extreme values may be limits of the assay
Summary of the method: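 Embryos of the Tg(wt1b:EGFP) zebrafish line were dechorionated and held in 12-well plates with 25 μM compound in 0.5% DMSO and 5 mM HEPES-buffered E3 containing 0.003% PTU, from 24 to 48 hpf at 28.5°C. Larvae were then anaesthetised with tricaine, set dorsal side up in agarose-filled 96-well plates, and their pronephroi imaged by widefield fluorescence at 470 nm over 10 z-slices. Each value is the fraction of embryos per treatment placed in the normal-kidney category after manual annotation of maximum projections.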

[4] = test system: Danio rerio Tg(wt1b:EGFP) embryo, pronephros; experiment: pronephric angle neck segment to proximal convoluted tubule (mean of left and right), fold change vs DMSO control; higher = larger pronephric angle
Summary of the method: as §1

Structure (SMILES)	glomerular separation [1]	glomerular width [2]	fraction of imaged embryos annotated as normal kidney [3]	pronephric angle neck segment [4]
O=c1[nH]c(=O)n([C@H]2C[C@H](O)[C@@H](CO)O2)cc1C(F)(F)F [Trifluridine]	0.965 ± 0.28	0.9839 ± 0.0047	0.917	0.99 ± 0.013
O=C1C(CC[S+]([O-])c2ccccc2)C(=O)N(c2ccccc2)N1c1ccccc1 (configuration not stated) [Sulfinpyrazone]	1.21 ± 0.35	1.02 ± 0.03	0.833	1 ± 0.012
OCCN1CCN(CCCN2c3ccccc3C=Cc3ccccc32)CC1 [Opipramol dihydrochloride]	0.662 ± 0.23	1.1 ± 0.043	0.75	1.02 ± 0.076
